The test system of assay [1] is transactivating tegument protein VP16 (Human herpesvirus 1). In words: compounds suppressing VP16-driven luciferase signal – cell-based, luminescence, single concentration, counter-screen for SRC2 inhibitor project (AID 652007; in the data active = inhibition above about 36%). Particulars: cell-based VP16 transactivation luciferase reporter, at 8.9 µM, hits give high values. A general note: A counterscreen serves to expose hits that act by an unwanted route or on another target.

The target in assay [2] is Nuclear receptor coactivator 2 (Homo sapiens) (UniProt Q15596). In words: inhibition of GAL4-SRC2 driven luciferase expression – cell-based, luminescence, HEK293, triplicate, confirmation (AID 652008).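 Note: 0% = DMSO-treated cells and 100% = Gossypol at 36 µM.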 To be noted: HEK293 GAL4-SRC2 luciferase reporter, at 8.9 µM, hits give high values. In general terms: A reporter such as luciferase makes a cellular process visible.

Unmarked numbers belong to inactive results. The source made the active and inactive calls.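 Rule for the calls, unless noted: active = mean inhibition above 46.5%, the solvent-only control mean plus 3 SD; inactive = the rest.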

Nuclear receptor coactivator 2 (Homo sapiens), sequence (Q15596 whole entry, looked up, the tested form may be a part): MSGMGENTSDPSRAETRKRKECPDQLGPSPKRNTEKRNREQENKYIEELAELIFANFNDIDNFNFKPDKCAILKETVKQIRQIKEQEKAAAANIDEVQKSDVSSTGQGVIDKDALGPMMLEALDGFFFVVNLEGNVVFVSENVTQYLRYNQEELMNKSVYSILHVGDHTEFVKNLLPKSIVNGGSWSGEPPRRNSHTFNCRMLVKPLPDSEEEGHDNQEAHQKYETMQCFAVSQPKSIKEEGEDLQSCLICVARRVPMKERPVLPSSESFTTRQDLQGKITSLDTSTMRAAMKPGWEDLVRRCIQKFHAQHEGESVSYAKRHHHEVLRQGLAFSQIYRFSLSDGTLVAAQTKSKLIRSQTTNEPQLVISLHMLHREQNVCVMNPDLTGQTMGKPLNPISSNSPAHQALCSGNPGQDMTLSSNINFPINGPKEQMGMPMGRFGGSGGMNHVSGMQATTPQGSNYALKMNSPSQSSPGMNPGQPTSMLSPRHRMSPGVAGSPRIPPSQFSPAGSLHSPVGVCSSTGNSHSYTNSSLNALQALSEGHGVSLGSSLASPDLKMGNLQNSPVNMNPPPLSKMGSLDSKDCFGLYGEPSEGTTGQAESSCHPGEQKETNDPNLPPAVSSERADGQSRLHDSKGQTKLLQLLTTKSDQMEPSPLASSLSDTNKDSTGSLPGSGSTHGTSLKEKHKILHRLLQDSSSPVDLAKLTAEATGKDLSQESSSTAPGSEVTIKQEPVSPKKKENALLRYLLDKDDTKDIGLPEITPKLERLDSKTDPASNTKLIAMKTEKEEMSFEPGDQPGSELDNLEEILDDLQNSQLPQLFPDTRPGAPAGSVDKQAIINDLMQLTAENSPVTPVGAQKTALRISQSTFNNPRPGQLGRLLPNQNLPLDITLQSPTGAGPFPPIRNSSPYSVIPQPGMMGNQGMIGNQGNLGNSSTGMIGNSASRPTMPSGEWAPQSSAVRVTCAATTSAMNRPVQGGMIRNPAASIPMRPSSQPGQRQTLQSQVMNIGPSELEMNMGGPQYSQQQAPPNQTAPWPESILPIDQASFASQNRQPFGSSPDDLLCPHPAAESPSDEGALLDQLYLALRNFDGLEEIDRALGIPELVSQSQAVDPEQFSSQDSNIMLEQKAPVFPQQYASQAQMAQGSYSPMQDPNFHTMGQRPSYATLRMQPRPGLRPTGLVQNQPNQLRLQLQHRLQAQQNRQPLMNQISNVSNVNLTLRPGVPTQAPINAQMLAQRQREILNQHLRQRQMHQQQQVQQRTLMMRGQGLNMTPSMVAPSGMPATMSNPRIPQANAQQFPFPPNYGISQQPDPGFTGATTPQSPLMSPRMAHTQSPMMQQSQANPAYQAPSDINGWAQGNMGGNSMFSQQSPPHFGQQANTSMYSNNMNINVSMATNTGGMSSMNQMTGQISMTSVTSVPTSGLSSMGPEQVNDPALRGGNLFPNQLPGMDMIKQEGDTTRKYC

What is called inhibition is the change of the read-out against control, counted positive when it falls. In the case of `COc1ccc(CNC(=O)COC(=O)/C=C/c2cccc(Br)c2)cc1OC`, the inhibition in assay [1] was -0.64%; in assay [2], -19.4%.

For the compound `CC(NC(=O)CCc1nnc(-c2ccc(-c3ccccc3)cc2)o1)c1nccs1` (centres undefined), the inhibition is 17% in assay [1] and 58.5% (active) in assay [2].

With `Cc1ccc([C@@H]2C[C@H]3[C@@H](CN2S(=O)(=O)c2ccc(C)cc2)C(=O)C[C@@H](c2ccccc2F)N3S(=O)(=O)c2ccc(C)cc2)cc1`, the values for the inhibition in assay [1] and in assay [2] were -8.37% and -5.47%, respectively.

As to `CCOC(=O)c1c(C)[nH]c(C)c1C(=O)COC(=O)c1ccccc1O`, the values for the inhibition in assay [1] and in assay [2] were 2.18% and 20.3%, respectively.

On to `COC(=O)c1ccc(Sc2nnnn2-c2ccccc2)c([N+](=O)[O-])c1`, for which the inhibition in assay [1] was 20.1%; in assay [2] it was 48.2% (active).

On to `COc1ccc(C2C(O)C(c3c[nH]c4ccccc34)=NN2C(=O)CCl)cc1` (centres undefined), for which the inhibition was 72.7% (active) in assay [1] and 79.9% (active) in assay [2].

On to `Cc1nc(N/N=C/c2ccccn2)sc1C`, for which the inhibition in assay [1] is 29.8%; in assay [2], 60.2% (active).

With `Cc1cc(C)nc(NC(=O)c2c(F)c(F)c(F)c(C(=O)Nc3cc(C)cc(C)n3)c2F)c1`, the inhibition in assay [1] was 19.3%; in assay [2], 48.3% (active).

On to `c1nnc2c3c4c(sc3ncn12)CCC4`, for which the results for the inhibition in assay [1] and in assay [2] were 4.85% and 26.2%, respectively.

Turning to `CC(OC(=O)C1CCCCC1)C(=O)Nc1cccc([N+](=O)[O-])c1` (centres undefined), the inhibition in assay [1] is -0.78%; in assay [2], 9.77%.

For the compound `COc1ccc(O)c(C(=O)c2cnn(S(=O)(=O)c3ccc(C)cc3)c2)c1`, the inhibition was -7.7% in assay [1] and 7.12% in assay [2].

For `CCc1ccc(-c2nc(CSCC(=O)NC3CC3)c(C)o2)cc1`, the inhibition is 47.6% (active) in assay [1] and 35.1% in assay [2].

The values above are taken from PubChem BioAssay.
